{"source": "PubChem BioAssay (NCATS)", "note": "Inconclusive results are not listed. Where a call stands in place of a potency, no number is given. Activity calls are given as the source filed them. The call rests on the fitted dose curve; in most records, active means well fitted inhibition curve with a large enough effect; inconclusive means small, poorly fitted or top-dose-only effect; inactive means flat fitted curve, though single readings scatter. Square brackets hold non-standard residues; d marks the D form. Peptide text beside a SMILES is read from it. ξ: configuration not given here. ξPhe(βξ-Me) = CC(c1ccccc1)C(N)C(=O)O; GABA = NCCCC(=O)O", "data": [{"target": "Aldehyde dehydrogenase, mitochondrial (Homo sapiens) (UniProt P05091)", "assay": "qHTS for Inhibitors of the Aldehyde Dehydrogenase Family (ALDH2) Primary screen (AID 2061308); further: nearly all actives have a fitted effect of over 55% in size", "details": "ALDH2 enzyme inhibition qHTS, 1536-well; series mostly up to 56 µM", "values": [{"smiles": "CCOc1cc(CNC2CCCC2)cc(Cl)c1OCc1ccc(Cl)cc1", "Potency": "inactive"}, {"smiles": "CC1=CC(=O)[C@H]2C(C)(C)CCC[C@]2(C)[C@@]1(O)CO", "Potency": "inactive"}, {"smiles": "O=C(/C=C/c1ccc(O)cc1)OCC1OC(O)C(OC2OC(CO)C(O)C(O)C2O)C(O)C1O", "note": "(stereo unspecified)", "Potency": "inactive"}, {"smiles": "C/C(=C\\CO)CC/C=C(\\C)C(=O)O[C@@H]1O[C@H](CO)[C@@H](O)[C@H](O)[C@H]1O", "Potency": "inactive"}, {"smiles": "O=C(OCC(O)CO[C@@H]1O[C@H](C(=O)O)[C@@H](O)[C@H](O)[C@H]1O)c1ccccc1", "note": "(stereo partly specified)", "Potency": "inactive"}, {"smiles": "CNC(=O)c1ccccc1Sc1ccc2c(/C=C/c3ccccn3)n[nH]c2c1", "Potency": "inactive"}, {"smiles": "CC(C)(O)c1ccc2c(c1)C(=O)C[C@H]1[C@](C)(C(=O)O)CCC[C@]21C", "Potency": "inactive"}, {"smiles": "CC(C)CC1NC(=O)C(C(C)c2ccccc2)NC(=O)C(C(C)C)NC(=O)C(C)NC(=O)CCCNC(=O)C(Cc2c[nH]c3ccccc23)NC(=O)C(C)NC1=O", "note": "(stereo not drawn) (cyclo([GABA]AV[ξPhe(βξ-Me)]LAW); configuration not given here)", "Potency": "inactive"}, {"smiles": "COc1cc(O[C@@H]2O[C@H](CO)[C@@H](O)[C@H](O)[C@H]2O)c(CCC(=O)OC[C@H]2O[C@@H](Oc3cc(OC)c(C4OC(=O)C(C)(O)C4O)cc3CCC(=O)O)[C@H](O)[C@@H](O)[C@@H]2O)cc1C1OC(=O)C(C)(O)C1O", "note": "(stereo partly specified)", "Potency": "inactive"}, {"smiles": "C[C@@H](Oc1cc(-n2cnc3ccc(OC4CCN(C)CC4)cc32)sc1C(N)=O)c1ccccc1C(F)(F)F", "Potency": "inactive"}, {"smiles": "CCc1nn(CCO)c(CC)c1Oc1cc(C#N)cc(C#N)c1", "Potency": "inactive"}, {"smiles": "C=C[C@@]12COC(=O)C(=C)[C@@H]1[C@@H](O)[C@H](C(=C)C(=O)OC)[C@@H](O)C2", "Potency": "inactive"}, {"smiles": "CC(=O)c1cc(C(=O)N[C@@H](C)Cn2ccc(-c3ccc(C#N)c(Cl)c3)n2)[nH]n1", "Potency": "inactive"}, {"smiles": "O=C(OC1C=C(CO)C2C(OC3OC(CO)C(O)C(O)C3O)OC=CC12)c1ccc(O)cc1", "note": "(stereo unspecified)", "Potency": "inactive"}, {"smiles": "CC(C)C1NC(=O)CNC(=O)C2CCCN2C(=O)C(Cc2c[nH]c3ccccc23)NC(=O)CNC(=O)C(Cc2ccc(O)cc2)NC(=O)CNC1=O", "note": "(stereo unspecified) (cyclo(GVGYGWP); configuration not given here)", "Potency": "inactive"}, {"smiles": "CCOC(=O)CCNc1cc(N2CCc3ccccc3CC2)nc(-c2cccnc2)n1", "Potency": "inactive"}, {"smiles": "O=C1c2c(O[C@@H]3O[C@H](CO)[C@@H](O)[C@H](O)[C@H]3O)cc(O)cc2OC1(O)Cc1ccc(O)cc1", "note": "(stereo partly specified)", "Potency": "inactive"}, {"smiles": "C/C(=C\\C1CCC(C)C2CCC3(C)OC123)C(=O)O", "note": "(stereo unspecified)", "Potency": "inactive"}, {"smiles": "CC1(C)[C@@H](O)CC[C@]2(C)[C@H]3CC=C4[C@@H]5C[C@](C)(C(=O)O)CC[C@]5(C)CC[C@@]4(C)[C@]3(C)CC[C@@H]12", "Potency": "inactive"}, {"smiles": "CC(C)(C)[C@H](NC(=O)c1ccc(N)c(Cl)c1)C(=O)N1CCC[C@H]1C(=O)N[C@H](C#N)CC(=O)O", "Potency": "inactive"}, {"smiles": "C/C=C(\\C)C(=O)O[C@@H]1CC2[C@@H](CC=C3C[C@@H](O[C@H]4C[C@H](OC)[C@H](O[C@H]5C[C@H](OC)[C@H](O[C@H]6C[C@H](OC)[C@H](O[C@H]7C[C@@H](OC)[C@H](O[C@@H]8O[C@H](CO)[C@@H](O)[C@H](O)[C@H]8O)[C@@H](C)O7)[C@@H](C)O6)[C@@H](C)O5)[C@@H](C)O4)CC[C@@]32C)[C@@]2(O)CC[C@H](C(C)=O)[C@@]12C", "note": "(stereo partly specified)", "activity change, negative = inhibition": "15.2% [at 11.2 µM] (inactive)"}, {"smiles": "CC(=O)O[C@H]1[C@H](O[C@H]2CC[C@]34C[C@]35CC[C@]3(C)[C@@H]([C@@]6(C)CC[C@@H](C(C)(C)O)O6)[C@@H](O)C[C@@]3(C)[C@@H]5C[C@H](O[C@@H]3O[C@H](CO)[C@@H](O)[C@H](O)[C@H]3O)[C@H]4C2(C)C)OC[C@@H](OC(C)=O)[C@@H]1O", "Potency": "inactive"}, {"smiles": "COC(=O)C1=CO[C@@H](O[C@@H]2O[C@H](CO)[C@@H](O)[C@H](O)[C@H]2O)/C(=C\\CO)[C@@H]1CC(=O)OCCc1ccc(O)cc1", "Potency": "inactive"}, {"smiles": "CC(C)Oc1ccc(-c2nc(-c3cccc4c3CCC4NCCC(=O)O)no2)cc1C#N", "note": "(stereo unspecified)", "Potency": "inactive"}, {"smiles": "CC[C@H]1OC(=O)[C@H](C)C(=O)[C@H](C)[C@@H](OC2O[C@H](C)C[C@H](N(C)C)[C@H]2O)[C@@H](C)C[C@@H](C)C(=O)/C=C/[C@]1(C)O", "note": "(stereo partly specified)", "Potency": "inactive"}, {"smiles": "COC(=O)C1=CO[C@@H](O[C@@H]2O[C@H](CO)[C@@H](O)[C@H](O)[C@H]2O)[C@@H]2[C@@](C)(O)[C@@H](O)C[C@]12O", "Potency": "inactive"}]}]}
